Records with an inconclusive call do not appear. Activity calls are given as the source filed them. The call rests on the fitted dose curve; in most records, active means well fitted cell-killing curve with a large enough effect in the repeat runs; inconclusive means weak or mixed curves, or effect the other way; inactive means flat fitted curve, though single readings scatter.
test: Human pregnane X receptor (PXR) small molecule agonists, qHTS cell viability counter screen (AID 1346977); settings: PXR-Luc HepG2 viability, CellTiter-Fluor, 24 h; series mostly up to 92.4 µM; activity change, negative = cytotoxicity: at the top concentration; further: nearly all actives have a fitted effect of over 50% in size
Excerpt: U.S. Tox21 Program National Center for Advancing Translational Sciences [NCATS] NIH Chemical Genomics Center [NCGC] U.S. Environmental Protection Agency [EPA] National Institutes of Environmental Health Sciences [NIEHS] National Toxicology Program [NTP] U.S. Food and Drug Administration [FDA] Tox21 Assay Overview: The human pregnane X receptor (hPXR) regulates the expression of several drug metabolizing enzymes and induction of these proteins is a major mechanism for developing drug resistance in cancer. One such key enzyme catalyzing the drug metabolism is cytochrome P450 3A4 (CYP3A4). Changes in CYP3A4 expression affect drug metabolism, thereby reducing the therapeutic efficacy and altering toxicological response to a drug and which finally causes adverse drug interaction. To screen Tox21 libraries for compounds that activate hPXR-mediated CYP3A4 gene expression, PXR-Luc HepG2 cells were used. Also cytotoxicity of the compounds was tested in parallel by measuring the cell viability using CellTiter-Fluor assay system in the same wells.
Tox21 Assay Protocol Summary: PXR-Luc HepG2 cells were dispensed at 2,000 per well in 5uL of assay medium containing 5% charcoal-stripped FBS into white solid bottom 1536-well plates (Corning Life Sciences, Corning, NY) using a Multidrop Combi (Thermo Scientific, Waltham, MA) dispenser. The assay plates were incubated at 37 C and 5% CO2 for 5hr, and then 23nL of compounds dissolved in DMSO and positive control were transferred using a Pintool station (Wako, San Diego, CA). The assay plates were incubated at 37C and 5% CO2 for 24hr. For cytotoxicity read, after 23hr incubation at 37C, 1uL CellTiter-Fluor reagent (Promega Corporation, Madison, WI) was added to each well of the assay plates using Flying Reagent Dispenser (FRD, Aurora Discovery, San Diego, CA). After 1hr incubation at 37C and 5% CO2, the fluorescence signal was quantified using a ViewLux plate reader (PerkinElmer, Shelton, CT).
On the % scale 0 is the no-effect control and ±100 the full control effect; potency means the concentration at half of the fitted maximal effect.

Row | Structure (SMILES) | activity change, negative = cytotoxicity | Potency
1 | OC/C(Br)=C(\Br)CO | -1.28% (inactive) | 
2 | CC#N | 2.2% (inactive) | 
3 | CCN(Cc1cccc(S(=O)(=O)O)c1)c1ccc(C(=C2C=CC(=[N+](CC)Cc3cccc(S(=O)(=O)[O-])c3)C=C2)c2ccccc2)cc1 | -10.4% [at 42.5 µM] (inactive) | 
4 | c1cnc2c(n1)CCCC2 | -0.574% (inactive) | 
5 | CC(=O)OCC(=O)[C@@]12OC(C)(C)O[C@@H]1C[C@H]1[C@@H]3C[C@H](F)C4=CC(=O)C=C[C@]4(C)[C@@]3(F)[C@@H](O)C[C@@]12C | 8.58% [at 42.5 µM] (inactive) | 
6 | COCc1c(C(C)C)nc(C(C)C)c(/C=C/[C@@H](O)C[C@@H](O)CC(=O)O)c1-c1ccc(F)cc1 |  | inactive
7 | CC(=O)Nc1ccc(N)cc1 | 3.87% (inactive) | 
8 | CC(=O)Nc1ccccc1C | 10.5% (inactive) | 
9 | CCn1cc(C(=O)O)c(=O)c2cc(F)c(N3CCNCC3)nc21 | 6.8% [at 42.5 µM] (inactive) | 
10 | CN1CCCN=C1/C=C/c1cccs1 | 2.38% [at 42.5 µM] (inactive) | 
11 | CCCC1C(CC)=CC(CC)=CN1c1ccccc1 (stereo not given) | -6.64% (inactive) | 
12 | CC1(C)C2=CCCC(C)(C)[C@]23CC[C@H]1C3 | 12.3% (inactive) | 
13 | COc1cc2[nH]c(=O)[nH]c(=O)c2cc1OC | 4.51% [at 42.5 µM] (inactive) | 
14 | Cc1cnc(C)c(C)n1 | 2.57% (inactive) | 
15 | COc1cc2c(N3CCN(C(=O)Nc4ccc(OC(C)C)cc4)CC3)ncnc2cc1OCCCN1CCCCC1 |  | 23.7 µM (active)
16 | C=CC(C)=CCC=C(C)C | 12.2% (inactive) | 
17 | CCCOC(=O)c1ccc(C(=O)OCCC)nc1 | -7.28% (inactive) | 
18 | O=C(O)C(Cc1cc(I)c(O)c(I)c1)c1ccccc1 (stereo not given) | 9.83% [at 42.5 µM] (inactive) | 
19 | CCCC(=O)O[C@]1(C(=O)COC(=O)CC)CC[C@H]2[C@@H]3CCC4=CC(=O)CC[C@]4(C)[C@H]3[C@@H](O)C[C@@]21C | 12.4% [at 19 µM] (inactive) | 
20 | CCC(=O)OC/C=C/c1ccccc1 |  | inactive

Row | Structure (SMILES) | activity change, negative = cytotoxicity | Potency
21 | CCCOCCOCCO | 3.97% (inactive) | 
22 | COCC(O)CO (stereo not given) | -2.34% (inactive) | 
23 | CCCCCCCCCCCC(=O)[O][Sn]([CH2]CCC)([CH2]CCC)[O]C(=O)CCCCCCCCCCC | -2.42% [at 42.5 µM] (inactive) | 
24 | COC(=O)c1cc(Cl)ccc1NS(=O)(=O)C(F)(F)F | 7.23% [at 42.5 µM] (inactive) | 
25 | Nc1nc(Cl)nc2c1ncn2[C@@H]1O[C@H](CO)[C@@H](O)[C@@H]1F | -8.67% [at 42.5 µM] (inactive) | 
26 | CCCCOC(=O)CCS | 7.82% (inactive) | 
27 | CC(C)(C)C(=O)C(Oc1ccc(Cl)cc1)n1ccnc1 (stereo not given) | 9.38% [at 42.5 µM] (inactive) | 
28 | Cc1nccn1-c1ccc(Sc2cccc(C3(C(N)=O)CCOCC3)c2)cc1 |  | 8.63 µM (active)
29 | COc1ccc([C@@H]2Sc3ccccc3NC(=O)[C@@H]2O)cc1 | 12.3% [at 42.5 µM] (inactive) | 
30 | CCOC(=O)C(C)Oc1ccc(Oc2nc3ccc(Cl)cc3o2)cc1 (stereo not given) | 1.31% (inactive) | 
31 | C=CCNc1nc(NCC=C)nc(N2CCN(C(c3ccc(F)cc3)c3ccc(F)cc3)CC2)n1 | -21.1% [at 42.5 µM] (inactive) | 
32 | COc1ccc(C(=O)c2cccc(O)c2)c(OC)c1 | -9.07% (inactive) | 
33 | O=Cc1c(Cl)cccc1Cl | -0.0658% (inactive) | 
34 | CC1CC(O)CC(C)(C)C1 (stereo not given) | 3.46% (inactive) | 
35 | CO[C@@]12[C@H](COC(N)=O)C3=C(C(=O)C(C)=C(N)C3=O)N1C[C@@H]1N[C@@H]12 |  | 11.9 µM (active)
36 | CC(C)C(=O)O | 6.04% (inactive) | 
37 | CN1Cc2cc(C(=O)N3CCC(C4CCNCC4)CC3)ccc2N[C@@H](CC(=O)O)C1=O | 19.9% [at 42.5 µM] (inactive) | 
38 | C=C(C)C(=O)OCCOC(=O)CC(C)=O | 6.45% (inactive) | 
39 | C=CC(C)(O)CCCC(C)CCCC(C)CCCC(C)C (stereo not given) | 0.411% (inactive) | 
40 | CC1CN(c2cc3c(cc2F)c(=O)c(C(=O)O)cn3-c2ccc(F)cc2F)CCN1 (stereo not given) | -4.03% [at 8.39 µM] (inactive) | 

Reference: PubChem BioAssay (Tox21)
